BoNT-A LC inh2 = BoNT A light chain protease inhibition | multiplex microsphere protease substrate cleavage, flow cytometry | inhibition, % at 10 µM | 360,000 compounds, 0.17% hits; note: plate controls were buffer without enzyme for full effect and enzyme alone for no effect
DUSP3 inh = blocks human VHR1 dual specificity phosphatase | inhibition, % at 13.3 µM | P51452 | 290,000 compounds, 0.52% hits | recombinant VHR phosphatase, pNPP absorbance | AID 1654; in the data active = inhibition above about 50%
Target sequence (P51452 whole entry, looked up): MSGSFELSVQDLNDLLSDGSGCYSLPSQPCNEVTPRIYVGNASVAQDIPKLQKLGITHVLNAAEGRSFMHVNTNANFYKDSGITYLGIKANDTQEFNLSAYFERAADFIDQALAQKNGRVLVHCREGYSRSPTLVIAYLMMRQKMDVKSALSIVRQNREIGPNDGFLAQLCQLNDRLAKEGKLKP
Anthrax LF inh2 = inhibitors of Bacillus anthracis lethal factor protease | multiplex microsphere protease cleavage assay, LF | 360,000 compounds, 0.12% hits | P15917 | AID 588501 | inhibition, % at 10 µM; note: plate controls were buffer without enzyme for full effect and enzyme alone for no effect
BoNT-F LC inh = blocks Botulinum neurotoxin F light chain protease. 360,000 compounds, 0.22% hits. Multiplex microsphere protease cleavage assay, flow cytometry. inhibition, % at 10 µM. AID 588497; in the data active = inhibition above about 35%, passing the limit was not always enough; inconclusive = no clear call, values can overlap the other calls; note: plate controls were buffer without enzyme for full effect and enzyme alone for no effect
Bead autofluor = compound fluorescence in toxin protease inhibitor counterscreen; compound autofluorescence counterscreen, microsphere flow cytometry; active compounds read high; fluorescence intensity (test concentration not listed); 360,000 compounds, 3.1% hits; in the data active = fluorescence intensity above about 16000; inconclusive = no clear call, values can overlap the other calls
MazEF act = MazEF (E. coli) toxin RNase activation. 350,000 compounds, 0.32% hits. AID 504720. FAM/BHQ RNA-DNA oligo cleavage fluorescence, 5 h. activation, % at 20 µM. P0AE70; in the data active = activation above about 50%
Target sequence (P0AE70 whole entry, looked up): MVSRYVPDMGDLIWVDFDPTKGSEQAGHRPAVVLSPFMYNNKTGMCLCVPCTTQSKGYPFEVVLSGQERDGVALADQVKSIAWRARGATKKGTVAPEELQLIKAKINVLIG
The depositor's hits bear a star; ? = inconclusive; . = no result given. The list is not random: actives were taken first. Their share in the collection is about 4.1%. Cut-off read from the data, not from the text of the source, unless noted: active = inhibition above about 30%; inconclusive = no clear call, values can overlap the other calls; inactive = below that.

SMILES	BoNT-A LC inh2	DUSP3 inh	Anthrax LF inh2	BoNT-F LC inh	Bead autofluor	MazEF act
O=C(Nc1cccc2ccccc12)NC1CCCCC1	-3.2	20.7	-10.9	-9.3	4575	4.2
COc1ccc(C(C)(O)c2nc(-c3ccc(N(C)C)cc3)cs2)cc1 (stereo not drawn)	-0.8	.	-7.6	-5.8	3799	.
O=C(CSc1nnc(-c2ccccc2)o1)N1CCc2ccccc2C1	-0.1	17.0	0.9	-5.2	9441	0.5
CN1CCN(C(=O)CN(Cc2ccccc2)S(C)(=O)=O)CC1	0.0	9.9	1.1	0.3	22469*	-1.0
O=C(N1CCN(c2cccc(Cl)c2)CC1)C1(S(=O)(=O)c2ccc(Cl)cc2)CC1	-0.4	-20.6	-1.2	10.0	3795	-9.0
COc1ccc(C2/C=C\CC(NS(=O)(=O)c3ccc(C)cc3)CC(=O)N2Cc2ccccc2F)cc1 (stereo not drawn)	-0.6	.	-0.9	-0.7	2909	-1.2
COc1ccccc1NC(=O)c1cnc(SC)nc1	-0.5	27.2	-3.2	?	4377	16.1
S=c1[nH]nc(-c2cc(-c3ccccc3)n[nH]2)n1/N=C/c1cccc(Cl)c1	-0.9	50.0*	8.9	?	4443	-25.2
CCOC(=O)/C(C#N)=C\N(C)C	.	56.7*	.	.	.	0.4
Cc1cc(O)c(NC(=O)c2ccc(Br)o2)cc1C	1.9	12.7	-3.7	4.3	21608*	2.7
Cc1ccc(S(=O)(=O)Nc2ccc(Nc3ccccc3)cc2)cc1	-1.4	11.4	-5.4	-3.5	3582	5.4
O=C(NC(=S)Nc1ccccc1N1CCCCC1)c1ccc(-c2cccc([N+](=O)[O-])c2)o1	-0.2	10.5	3.6	-5.3	5768	7.4
O=C(NC1CC1)c1ccc(NC(=O)C2CCCCC2)cc1	-0.5	.	-2.0	0.3	3554	7.9
N#CC1=C2SCC(O)(c3ccccc3)N2C(=O)CC1c1cccs1 (stereo not drawn)	?	11.6	-5.6	2.6	16111	-13.2
CCS(=O)(=O)Nc1ccc(C2=NN(C(=O)c3ccco3)C(c3ccc(C)cc3)C2)cc1 (stereo not drawn)	?	17.7	-13.2	-1.6	16946*	0.2
CCCCCC1NC(=O)NC1CCCCCC(=O)O (stereo not drawn)	7.3	-5.8	1.3	11.3	18045*	2.3
CSc1nc(-c2ccccc2)ccc1C(N)=O	?	6.4	-0.7	-5.1	21978*	2.1
COCCNC(=O)c1ccc(Cn2c(=S)[nH]c3cc4c(cc3c2=O)OCO4)cc1	0.9	10.7	0.8	-0.7	22929*	2.1
COc1ccccc1N1CCN(C(=O)N2CCOCC2)CC1	-2.0	2.6	-0.6	-2.5	23262*	-1.0
COCCNC(=O)c1ccc(CS(=O)(=O)c2ccccc2C)o1	0.3	27.4	-10.7	24.5	3145	3.5
COC(=O)Nc1ccc2c(c1)N(C(=O)CCN1CCN3CCCC3C1)c1ccccc1CC2 (stereo not drawn)	1.0	6.0	4.2	?	4356	7.5
Cc1oc(C)c2c(=O)ccc3c(c12)OC(N)=C(C#N)C3c1ccccc1 (stereo not drawn)	3.4	-1.8	3.1	-17.2	4865	105.5*
CCc1nnc2n1N=C(c1ccc([N+](=O)[O-])cc1)CS2	1.0	31.5	7.3	?	4095	4.1
C=CC[C@H](CC(=O)NCCO)C(=O)N[C@H](COC(=O)[C@@H](CC=C)Cc1ccc(F)cc1)Cc1ccccc1	-0.3	.	-4.0	8.5	3076	-2.5
O=C(Nc1ccc(F)cc1F)c1ccc(-n2cncn2)nc1	?	6.2	-3.9	0.3	21818*	3.8
SMILES	BoNT-A LC inh2	DUSP3 inh	Anthrax LF inh2	BoNT-F LC inh	Bead autofluor	MazEF act
O=C(NC(=S)N1CC=CCC1)c1ccccc1	-0.4	.	-3.9	-0.1	2864	3.2
CCC(C)NCCOCCOc1ccc(Cl)cc1Br (stereo not drawn)	5.1	-15.3	-7.3	35.1*	4372	-23.1
CC(C)(C)S(=O)N1Cc2cc(C(=O)NCc3ccc4c(c3)OCO4)nc(-c3cccc(-c4ccccc4)c3)c2[C@@H]1CCO (stereo partly drawn)	0.4	.	1.4	-11.9	5724	.
CN(CC(=O)Nc1ccc(N2CCOCC2)cc1)C(=O)c1ccc(CS(C)(=O)=O)cc1	0.4	.	1.6	-1.9	2791	-9.7
O=C(c1ccccc1F)c1cn(CC(=O)N2CCCCC2)c2ccccc12	-9.8	8.7	-1.7	-14.9	24432*	-0.3
O=C(NCCCN1CCOCC1)c1ccc2nc(Cc3cccc(Cl)c3)oc2c1	1.4	18.5	-1.4	-1.0	5554	8.8
CCCOC(=O)c1ccc(NC(=O)CCC(=O)OCC)cc1	3.5	-10.8	-0.2	10.8	21063*	3.3
COc1cccc(C(CNc2ccc(S(=O)(=O)N3CCN(C)CC3)cc2[N+](=O)[O-])N(C)C)c1 (stereo not drawn)	1.8	.	2.5	-8.8	6158	4.3
CC(C)C(NC(=O)c1cccs1)C(=O)NC1=NCCS1 (stereo not drawn)	?	-1.3	-1.3	2.8	21605*	14.7
COc1ccc(CN2CCCC(C(=O)Nc3cccc(-n4cccn4)c3)C2)cc1 (stereo not drawn)	1.3	8.0	1.3	4.9	6115	8.3
Cc1cccc(C)c1NC(=O)C(c1ccccc1OC(F)(F)F)N1CCN(C/C=C/c2ccccc2)CC1 (stereo not drawn)	-0.7	.	-2.9	2.3	5546	.
CCOc1ccc(NC(=O)c2ccc(F)c(S(=O)(=O)N3CCN(c4ccccn4)CC3)c2)cc1	?	17.9	-2.2	0.8	16376*	-1.1
C=CCNC(=S)N/N=C/c1ccc(OCc2ccccc2Cl)cc1	0.1	-32.1	1.8	-3.6	19727*	0.0
O=C(CCc1ccc(S(=O)(=O)N2CCOCC2)cc1)NCCc1ccccn1	?	7.1	-1.8	-2.1	21908*	3.3
COC(=O)C1CC(=O)N(c2ccc(C)cc2)C1 (stereo not drawn)	-0.2	26.4	-1.8	1.2	2606	4.3
O=C(Nc1cccc(Cl)c1N1CCCC1)c1ccc(Br)o1	-1.7	7.2	-3.4	-6.1	21468*	0.7
COc1c(F)c(F)c(C(=O)O)c(Nc2ccc(C)cc2)c1F	-4.9	32.9	-1.4	-5.1	22057*	0.9
O=c1[nH]c(Cc2ccccc2)nc2c1oc1ccccc12	0.4	17.5	-0.8	1.0	21955*	-12.3
Cc1ccc2c(c1)c1nc3ccccc3nc1n2C	24.3	34.8	4.4	21.2	3344	221.5*
Cc1ccc(S(=O)(=O)NC2CCC(C(=O)O)CC2)cc1 (stereo not drawn)	-0.9	2.0	1.4	-2.6	17170*	-7.9
Cc1cc(C(=O)Nc2cccnc2)cs1	1.5	-6.0	2.4	1.4	23010*	4.1
CCCc1cc(=O)[nH]c(SCC(=O)c2c(N)n(C3CC3)c(=O)[nH]c2=O)n1	0.1	.	0.5	8.7	3866	5.5
COc1ccc2sc(-c3ccc(N(C)C)cc3)c(-c3cnc(OC)nc3)c2c1	1.4	.	-7.8	6.0	3811	-5.6
CCN1CCN(C(=O)Nc2cccc3ccccc23)CC1	-0.4	24.9	1.8	-3.3	8575	-0.9
O=C(COc1ccc(Br)cc1)Nc1ccc(NC(=O)c2ccccc2)cc1	-1.5	-5.4	2.1	-4.3	6035	-26.0
O=C1[C@@H]2Cc3ccccc3CN2C(=O)N1c1cccc(F)c1	0.5	22.1	0.8	-5.3	8983	-9.7
COC(=O)[C@]12CCCCC=C1N(Cc1ccccc1)C(=O)[C@H](CC(=O)N1CCCCC1)C2	-0.3	.	-11.9	-0.3	4074	.
